Data published in PubChem BioAssay AID624330 (Southern Research Specialized Biocontainment Screening …, 2012).
Hit rate of the full screen: of about 340,000 compounds, about 2,100 (0.62%) were called active.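 How the source made its calls: active means first-screen hits whose inhibition reached a set limit at any dose in the follow-up dose series; inconclusive means inhibition above the set first-screen limit but never retested; inactive means the rest.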 Only a sample is shown. Potency and affinity values are given separately.

Each compound was assayed against Rac GTPase-activating protein 1 (Homo sapiens) (UniProt Q9H0H5) (assay: blockers of MgcRacGAP-driven Rac1 GTP hydrolysis – biochemical, ADP Hunter fluorescence, primary and confirmatory, confirmation (AID 624330;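 further: fluorescence reports GDP produced by GAP-driven GTP hydrolysis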)). Conditions: MgcRacGAP-stimulated Rac1 GTP hydrolysis, at 30 µM, hits give high values, GST-tagged Rac1 F28L mutant substrate.
Chain of Rac GTPase-activating protein 1 (Homo sapiens) (Q9H0H5 whole entry, looked up): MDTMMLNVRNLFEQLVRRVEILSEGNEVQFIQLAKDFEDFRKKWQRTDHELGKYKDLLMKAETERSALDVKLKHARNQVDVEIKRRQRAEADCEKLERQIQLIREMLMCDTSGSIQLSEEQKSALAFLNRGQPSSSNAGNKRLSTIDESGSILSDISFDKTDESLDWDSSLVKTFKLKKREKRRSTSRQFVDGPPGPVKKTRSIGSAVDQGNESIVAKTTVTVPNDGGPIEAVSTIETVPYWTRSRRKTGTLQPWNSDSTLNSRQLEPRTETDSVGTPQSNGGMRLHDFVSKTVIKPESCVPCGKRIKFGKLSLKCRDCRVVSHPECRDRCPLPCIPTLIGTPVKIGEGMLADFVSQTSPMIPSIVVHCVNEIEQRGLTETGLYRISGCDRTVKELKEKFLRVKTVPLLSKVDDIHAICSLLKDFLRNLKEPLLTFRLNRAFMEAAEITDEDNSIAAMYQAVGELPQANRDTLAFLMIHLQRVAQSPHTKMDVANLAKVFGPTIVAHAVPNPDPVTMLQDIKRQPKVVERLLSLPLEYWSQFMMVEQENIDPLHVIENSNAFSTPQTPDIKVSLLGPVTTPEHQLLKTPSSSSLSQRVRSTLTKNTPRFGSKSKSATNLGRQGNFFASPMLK

inhibition, inactive:
CCn1ccnc1CN(C)C(=O)CCc1nnc(CCCc2ccccc2)o1 -6.18%, CCCc1cc(-n2ccnc2)n2c(nc3ccccc32)c1C#N -0.61%, CCCc1cc(-n2cnc3ccccc32)n2c(nc3ccccc32)c1C#N 11%, COc1ccc(Br)c(C(=O)OCC(=O)NC2CCCCCC2)c1 8.08%, CCCCN1C(=O)C(CC(=O)NCCc2ccccn2)CC(C(=O)N2CCOCC2)=C1C (configuration not stated) 11.8%, CN(c1ccc(C(=O)Nc2ccccc2C(F)(F)F)cc1)S(C)(=O)=O 5.77%, Cc1cc(C)n(C(=O)c2ccc(Cn3nc(C)c(Br)c3C)o2)n1 4.85%, Nc1c(C(=O)N2CCCCC2)sc(=S)n1-c1ccccc1 10.5%, Nc1c(C(=O)N2CCOCC2)sc(=S)n1-c1ccccc1 11.6%, NC(=O)c1ccccc1NC(=O)C1CCCO1 (configuration not stated) 5.38%, C/C(O)=C(/C#N)c1nc2ccccc2[nH]1 9.91%, C/C(O)=C(\C#N)c1nc2ccccc2[nH]1 6.3%, CCc1cccc(C)c1NC(=O)CC(C)(C)CC(=O)O -15.4%, Cc1ccc(N/N=C(\C#N)C(N)=S)cc1C 14.2%, COc1ccc(CC(=O)Nc2cc(S(=O)(=O)N3CCOCC3)ccc2N2CCCC2)cc1 -0.25%, CCN(CC)S(=O)(=O)c1ccc(NC(=O)CNC2CCCCC2)cc1 31.5%, CN(C)S(=O)(=O)c1cccc(NC(=O)CCCC2CCCCC2)c1 4.27%, CCN(CC)S(=O)(=O)c1cccc(NC(=O)CN(C)C2CCCCC2)c1 -0.2%, Cc1ccc(NC(=O)CNCC2CCCCC2)cc1S(=O)(=O)N(C)C 28.9%, COc1ccc(S(=O)(=O)Nc2ccccc2C(=O)N2CCOCC2)cc1OC 3.41%, COc1ccc(CCNC(=O)C(C)SCC(=O)Nc2ccc(F)cc2)cc1 (configuration not stated) 6.87%, Cc1cc([N+](=O)[O-])nn1CC(=O)Nc1nc2ccccc2s1 6.23%, COc1ccc(/C(C)=N/NC(=O)Cc2c(C)nc(C)[nH]c2=O)cc1 -5.47%, COc1ccccc1C(=O)N/N=C(\C)c1ccc(NC(=O)Cc2ccccc2)cc1 7.02%, C/C(=N\NC(=O)C(O)(c1ccccc1)c1ccccc1)c1ccc(NC(=O)CCCC(=O)O)cc1 7.64%, COc1cccc(C(=O)N/N=C(\C)c2ccc(NC(=O)Cc3ccccc3)cc2)c1OC 10.3%, COc1ccc(/C(C)=N/NC(=O)c2ccncc2)cc1 4.26%, COc1ccc(/C(C)=N/NC(=O)c2ccncc2)cc1[N+](=O)[O-] 3.87%, COc1ccccc1OCC(=O)N/N=C(\C)c1ccc2ccccc2c1 5.4%, COc1cc(C(=O)O)ccc1O 9.79%, Cc1ccccc1N1CCN(C2=NC(=O)/C(=C/c3cn[nH]c3-c3ccccc3)S2)CC1 -0.05%, CC(=O)N1c2ccc(S(=O)(=O)N3CCCCC3)cc2CC1C(=O)NCc1ccc(N(C)C)cc1 (configuration not stated) 3.76%, Fc1ccc(CNC(=S)NCc2ccc(F)cc2)cc1 -6.74%, CCNC(=S)N(Cc1cccs1)Cc1cc2cc(OCC)ccc2[nH]c1=O 9.83%, COc1ccc(OCCOCCOc2ccc(C)cc2[N+](=O)[O-])cc1 4.97%, Cc1cnc(C(=O)OC(C(=O)c2c[nH]c3ccccc23)c2ccccc2)cn1 (configuration not stated) 10%, C=C1/C=C(\C)C(C)(O)CC(O)CC(=O)C(O)C(O)C(C)CC(C)OC(=O)/C(C)=C/CC/C=C/C(OC)C(O)CC(C)C1 (configuration not stated) 9.68%, COc1cc(CN2CCCC(CO)(Cc3ccccc3C)C2)cc2c1OCO2 (configuration not stated) 1.83%, O=C(Nc1cc(Br)ccc1O)c1cc(-c2ccco2)on1 8.94%, Brc1ccc(OCCOCCN2CCOCC2)cc1 4.13%, Brc1ccc(OCCN2CCOCC2)cc1 28.6%, Clc1cccc(OCCN2CCOCC2)c1 10.7%, Brc1cccc(OCCN2CCCCC2)c1 17.4%, O=C(/C=C/c1cccc([N+](=O)[O-])c1)OCC(=O)N1CCN(C(=O)c2ccco2)CC1 4.32%, COc1cc(/C=C/C(=O)OCC(=O)N2CCCc3ccccc32)ccc1OCC#N 6.56%, COc1cc(/C=C/C(=O)OCC(=O)N2CCCc3ccccc32)ccc1OC(F)F 1.81%, COc1ccccc1OCC(=O)N1CC2(C)CC1CC(C)(C)C2 (configuration not stated) 8.14%, COc1ccccc1C(=O)OCC(=O)N1CCC(Cc2ccccc2)CC1 6.97%, COc1cccc(OC)c1C(=O)OCC(=O)N1CCC(Cc2ccccc2)CC1 -0.57%, COc1ccc(/C=N/OCC(=O)N2CC3(C)CC2CC(C)(C)C3)cc1OC (configuration not stated) 4.24%, CCOC(=O)/C=C/C(=O)OCC(=O)N1CCN(C(=O)c2ccco2)CC1 8.47%, Cc1ccc(-c2ccc(=O)n(CC(=O)NCCN(CC(C)C)CC(C)C)n2)cc1 8.51%, O=C1C(CO)C(CO)C(CO)C1CO (configuration not stated) -2.59%, CNCCCc1[nH]nc(N)c1C#N 9.11%, CCN(CC(=O)Nc1c(F)cccc1F)C(=O)c1cn2ccccc2n1 2.69%, Cc1ccn2cc(CCNC(=O)c3ccc(Br)o3)nc2c1 13.4%, O=S(=O)(CCc1nc2ccccc2s1)c1ccc2ccccc2c1 18.8%, CCN(CC)S(=O)(=O)c1ccc(NN)nc1 -5.75%, COc1ccc(/C=C/C(=O)OCC(=O)N2CCN(S(=O)(=O)c3ccc(C)cc3C)CC2)cc1OC -0.78%, COc1cc(/C=C/C(=O)OCC(=O)N2CCN(S(=O)(=O)c3ccc(C)cc3C)CC2)ccc1OC(F)F 5.89%, COc1ccc(/C=C/C(=O)OCC(=O)N2CCCCCC2)cc1OC 0.54%, COc1cc(/C=C/C(=O)OCC(=O)N2CCCC2)cc(OC)c1OC 4.39%
